Test results as given in PubChem BioAssay AID1159580 (chemical genetic matrix, 2015).
Several values for one entry are separate records, joined by “and”; a condition that tells them apart may be missing. Identical values can stand only once. Among all 5,500 compounds or so, about 2,000 (36%) were called active. Inconclusive results (about 18%) are left out. Cut-off read from the data, not from the text of the source: active = normalized growth mostly below about 0.91 (no sharp cut-off); inconclusive = no clear call, values can overlap the other calls; inactive = mostly above about 0.92. The list shows a part of the results.

Assay: chemical genetic growth profiling, strain panel (AID 1159580);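 note: tested at 20 µM; growth read once vehicle control cultures reached saturation at 30 °C; 1 = growth at the plate median or of vehicle wells; lower values mean less growth of the strain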
Settings: S. cerevisiae deletion strains, growth OD

Measured: normalized growth

COc1ccc2ccc(=O)oc2c1
inactive: locus YAL013W, strain DEP1, hits give low values 1.01 | locus YAL021C, strain ccr4, hits give low values 1 | locus YAL026C, strain drs2, hits give low values 1 | locus YAL030W, strain snc1, hits give low values 1 | locus YBL061C, strain skt5, hits give low values 1 | locus YBR009C, strain hhf1, hits give low values 1.02 | locus YBR021W, strain FUR4, hits give low values 0.997 | locus YBR023C, strain chs3, hits give low values 1.01 | locus YBR171W, strain sec66, hits give low values 0.988 | locus YBR229C, strain ROT2, hits give low values 1.02 | locus YBR231C, strain swc5, hits give low values 0.987 | locus YBR279W, strain paf1, hits give low values 1 | locus YCL011C, strain gbp2, hits give low values 0.98 | locus YCL016C, strain dcc1, hits give low values 1 | locus YCL029C, strain bik1, hits give low values 0.999 | locus YCL061C, strain MRC1, hits give low values 1 | locus YCL069W, strain vba3, hits give low values 0.988 | locus YCR088W, strain abp1, hits give low values 0.992 | locus YDL005C, strain med2, hits give low values 0.996 | locus YDL035C, strain GPR1, hits give low values 1.04 | locus YDL040C, strain nat1, hits give low values 1 | locus YDL074C, strain BRE1, hits give low values 1.04 | locus YDL101C, strain DUN1, hits give low values 1.01 | locus YDL185W, strain tfp1, hits give low values 1.03 | locus YDL192W, strain arf1, hits give low values 1.01 | locus YDR001C, strain nth1, hits give low values 0.991 | locus YDR069C, strain doa4, hits give low values 0.99 | locus YDR101C, strain arx1, hits give low values 0.985 | locus YDR137W, strain rgp1, hits give low values 0.977 | locus YDR150W, strain NUM1, hits give low values 1.01 | locus YDR159W, strain sac3, hits give low values 0.973 | locus YDR162C, strain NBP2, hits give low values 1.03 | locus YDR195W, strain ref2 1.01 | locus YDR297W, strain sur2, hits give low values 1 | locus YDR318W, strain mcm21, hits give low values 1.02 | locus YDR334W, strain swr1, hits give low values 0.987 | locus YDR335W, strain msn5, hits give low values 0.998 | locus YDR388W, hits give low values 1.04 | locus YDR392W, strain spt3, hits give low values 0.964 | locus YDR502C, strain sam2, hits give low values 1.02 | locus YEL003W, strain gim4, hits give low values 1.01 | locus YEL037C, strain rad23, hits give low values 1 | locus YEL061C, strain CIN8 (second series), hits give low values 0.983 | locus YEL061C, strain CIN8, hits give low values 1.01 | locus YER015W, strain faa2, hits give low values 1 | locus YER016W, strain bim1, hits give low values 1 | locus YER110C, hits give low values 1.02 | locus YER111C, strain swi4, hits give low values 0.998 | locus YER155C, strain BEM2 (second series), hits give low values 0.97 | locus YER155C, strain BEM2, hits give low values 1 | locus YER167W, strain BCK2, hits give low values 1.01 | locus YFR010W, strain ubp6, hits give low values 0.98 | locus YGL078C, strain dbp3, hits give low values 1.01 | locus YGL086W, strain mad1, hits give low values 1.02 | locus YGL167C, strain pmr1, hits give low values 1.02 | locus YGL173C, strain kem1, hits give low values 1.02 | locus YGL227W, strain vid30, hits give low values 0.983 | locus YGL240W, strain doc1, hits give low values 0.973 | locus YGL248W, strain PDE1, hits give low values 1.05 | locus YGL253W, strain hxk2, hits give low values 0.986 | locus YGR135W, strain pre9, hits give low values 1.01 | locus YGR252W, strain gcn5, hits give low values 0.964 | locus YHR013C, strain ard1, hits give low values 1.04 | locus YHR027C, strain rpn1, hits give low values 0.999 | locus YHR030C, strain SLT2, hits give low values 1.02 and 0.994 | locus YHR079C, strain IRE1 (second series), hits give low values 1.01 | locus YHR079C, strain IRE1, hits give low values 0.997 | locus YHR094C, strain hxt1, hits give low values 1.04 | locus YHR129C, strain ARP1, hits give low values 1.02 | locus YHR142W, strain chs7, hits give low values 1.01 | locus YHR200W, strain rpn10, hits give low values 1.01 | locus YIL066C, strain RNR3, hits give low values 1.02 | locus YIL073C, strain SPO22, hits give low values 1.11 | locus YIL125W, strain kgd1, hits give low values 1.03 | locus YIR030C, strain dcg1, hits give low values 1.01 | locus YJL092W, strain hpr5, hits give low values 0.998 | locus YJL095W, strain BCK1 (second series), hits give low values 1.01 | locus YJL095W, strain BCK1, hits give low values 1.01 and 1.02 | locus YJL115W, strain asf1, hits give low values 0.992 | locus YJL129C, strain trk1, hits give low values 0.99 | locus YJL134W, strain LCB3, hits give low values 1.01 | locus YJL154C, strain vps35, hits give low values 0.999 | locus YJL164C, strain tpk1, hits give low values 1.02 | locus YJL166W, strain qcr8, hits give low values 1.01 | locus YJL168C, strain set2, hits give low values 1.02 | locus YJL187C, strain SWE1 (second series), hits give low values 1.02 | locus YJL187C, strain SWE1, hits give low values 0.995 | locus YJR066W, strain TOR1, hits give low values 0.934 | locus YKL009W, strain mrt4, hits give low values 1 | locus YKL068W, hits give low values 1.04 | locus YKL085W, strain MDH1 (second series), hits give low values 1.02 | locus YKL085W, strain MDH1, hits give low values 1.02 | locus YKL160W, strain elf1, hits give low values 1.02 | locus YKR001C, strain vps1, hits give low values 1.03 | locus YKR026C, strain gcn3, hits give low values 0.98 | locus YKR091W, strain srl3, hits give low values 1.02 | locus YLL001W, strain dnm1, hits give low values 0.985 | locus YLL026W, hits give low values 1 | locus YLL041C, strain sdh2, hits give low values 0.996 | locus YLR027C, strain aat2, hits give low values 0.992 | locus YLR039C, strain RIC1, hits give low values 1.15 | locus YLR058C, strain SHM2, hits give low values 1.02 | locus YLR102C, strain apc9, hits give low values 1.03 | locus YLR113W, strain HOG1, hits give low values 1.02 | locus YLR221C, strain rsa3, hits give low values 0.987 | locus YLR258W, strain gsy2, hits give low values 1.02 | locus YLR262C, strain YPT6 (second series), hits give low values 1.02 | locus YLR268W, strain sec22, hits give low values 1.02 | locus YLR320W, strain mms22, hits give low values 0.993 | locus YLR330W, strain CHS5, hits give low values 1.03 | locus YLR342W, strain FKS1 (second series), hits give low values 1.05 | locus YLR342W, strain FKS1, hits give low values 1 | locus YLR357W, strain rsc2, hits give low values 0.984 | locus YLR370C, strain arc18, hits give low values 0.989 | locus YLR371W, strain rom2, hits give low values 1.05 | locus YLR384C, strain iki3, hits give low values 0.995 | locus YLR418C, strain cdc73, hits give low values 1.02 | locus YML016C, strain PPZ1, hits give low values 1.02 | locus YML032C, strain rad52, hits give low values 0.997 | locus YML120C, strain ndi1, hits give low values 0.999 | locus YML124C, strain tub3, hits give low values 1.02 | locus YMR058W, strain fet3, hits give low values 0.98 | locus YMR078C, strain ctf18, hits give low values 1.01 | locus YMR125W, strain sto1, hits give low values 0.984 | locus YMR129W, hits give low values 1.01 | locus YMR205C, strain PFK2, hits give low values 1.06 | locus YMR223W, strain ubp8, hits give low values 1.02 | locus YMR231W, strain pep5, hits give low values 0.996 | locus YMR307W, strain GAS1, hits give low values 1.09 | locus YNL067W, strain RPL9B, hits give low values 1.01 | locus YNL071W, strain lat1, hits give low values 1.01 | locus YNL153C, strain GIM3, hits give low values 1.01 | locus YNL183C, strain NPR1, hits give low values 0.949 | locus YNL209W, strain ssb2, hits give low values 1.01 | locus YNL233W, strain BNI4, hits give low values 1.04 | locus YNL248C, strain rpa49, hits give low values 0.974 | locus YNL250W, strain rad50, hits give low values 1.07 | locus YNL271C, strain bni1, hits give low values 1.01 | locus YNL298W, strain CLA4, hits give low values 0.997 | locus YNL307C, strain MCK1, hits give low values 1.03 | locus YNL322C, strain KRE1 (second series), hits give low values 1 | locus YNL322C, strain KRE1, hits give low values 1 | locus YNR049C, strain mso1, hits give low values 1 | locus YNR052C, strain pop2, hits give low values 1.04 | locus YOL006C, strain TOP1, hits give low values 1.09 | locus YOL012C, strain htz1 0.887 | locus YOL147C, strain pex11, hits give low values 1.02 | locus YOR001W, strain rrp6, hits give low values 0.954 | locus YOR061W, strain CKA2, hits give low values 1.02 | locus YOR069W, strain VPS5, hits give low values 0.999 | locus YOR070C, strain gyp1, hits give low values 1.01 | locus YOR080W, strain dia2, hits give low values 1 | locus YOR083W, strain WHI5, hits give low values 1.06 | locus YOR106W, strain vam3, hits give low values 1.01 | locus YOR136W, strain idh2, hits give low values 1.01 | locus YOR144C, strain elg1, hits give low values 1.01 | locus YOR184W, strain ser1, hits give low values 1 | locus YOR231W, strain MKK1, hits give low values 1.01 | locus YOR265W, strain rbl2, hits give low values 0.996 | locus YOR270C, strain vph1, hits give low values 1.07 | locus YOR290C, strain snf2, hits give low values 0.995 | locus YOR316C, strain cot1, hits give low values 1.01 | locus YPL051W, strain arl3, hits give low values 0.995 | locus YPL055C, strain LGE1, hits give low values 1.07 | locus YPL078C, strain atp4, hits give low values 1.01 | locus YPL106C, strain sse1, hits give low values 0.98 | locus YPL240C, strain hsp82, hits give low values 0.995 | locus YPL241C, strain CIN2, hits give low values 1.02 | locus YPL256C, strain CLN2, hits give low values 0.994 | locus YPR119W, strain clb2, hits give low values 1.01 | locus YPR141C, strain kar3, hits give low values 1.01 | locus YPR163C, strain tif3, hits give low values 1.02 | locus YPR167C, strain met16, hits give low values 1.02 | strain wtn01, hits give low values 1.01
